A short description of experiment [1]: NCI Yeast Anticancer Drug Screen. Data for the rad50 strain (AID 155).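 Note: 0% = growth of vehicle-only cultures of the same strain.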 Conditions: S. cerevisiae rad50 strain growth inhibition; at 50.0 µM; hits give high values. An outline of the steps: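 Readout: growth inhibition relative to vehicle-treated cultures. Compound exposure was carried out in a genetically defined yeast strain deficient in DNA damage repair.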

A short description of experiment [2]: NCI Yeast Anticancer Drug Screen. Data for the mec2-1 strain (AID 157). The following applies: S. cerevisiae mec2-1 strain, at 50.0 µM, hits give high values. An outline of the steps: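 Each compound was tested on mec2-1 yeast, a strain altered in DNA damage repair or cell cycle control. Growth inhibition is reported relative to vehicle.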
A short description of experiment [3]: NCI Yeast Anticancer Drug Screen. Data for the sgs1 mgt1 strain (AID 161).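 Note: 0% = growth of cultures given vehicle only.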 The following applies: S. cerevisiae sgs1 mgt1 strain, at 50.0 µM, hits give high values. An outline of the steps:
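Read-out: growth inhibition vs vehicle controls. Cells: mutant yeast strain deficient in DNA damage repair.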

Experiment [4] can be described thus: NCI Yeast Anticancer Drug Screen. Data for the cln2 rad14 strain (AID 165).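 Note: 0% = growth equal to vehicle treated cultures.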 The following applies: S. cerevisiae cln2 rad14 strain, at 50.0 µM, hits give high values. The method in brief:
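Test compounds were added to cln2 rad14 yeast cultures; inhibition of growth was then determined by comparison with vehicle treatment.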

Experiment [5] in a line: NCI Yeast Anticancer Drug Screen. Data for the bub3 strain (AID 167). Conditions: S. cerevisiae bub3 mutant strain, at 50.0 µM, hits give high values. The method in brief:
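Readout: yeast growth inhibition, expressed relative to vehicle-only wells. The test organism is a mutant strain from a panel with lesions in DNA repair or checkpoint genes.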

Experiment [6] in a line: NCI Yeast Anticancer Drug Screen. Data for the mlh1 rad18 strain (AID 175). Conditions: S. cerevisiae mlh1 rad18 strain growth inhibition; at 50.0 µM; hits give high values. An outline of the steps: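 Inhibition values reflect reduced growth of mutant yeast versus vehicle-treated controls following compound exposure; the mutations affect DNA damage repair.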

The panel holds about 79,000 compounds, 15% with a hit somewhere; the sample as a whole holds those more often. Unmarked numbers belong to inactive results. Calls of active or inactive are those of the source. Cut-off read from the data, not from the text of the source: active = growth inhibition above about 70%; inactive = the rest.

Take `CCCCN(C(=O)CCC)c1ccccc1`: the growth inhibition in experiment [1] is -71.1%; in experiment [2] it was -0.75%; in experiment [3], -11.9%; in experiment [4], -40%; in experiment [5], -11.2%; in experiment [6], -10.1%.
For the compound `CCN(CC)CCNc1cc2ccccc2c2sc3ccccc3c(=O)c12`, the growth inhibition is 98.5% (active) in experiment [1]; 99.2% (active) in experiment [2]; 97.6% (active) in experiment [3]; 98.8% (active) in experiment [4]; 98.2% (active) in experiment [5]; 98.3% (active) in experiment [6].
Consider `O=S(=O)(c1ccccc1)c1cccc2c[n+]3ccccc3cc12`, for which the growth inhibition in experiment [1] was 34.6%; in experiment [2], 9.35%; in experiment [3], 39.2%; in experiment [4], 24.6%; in experiment [5], 22.5%; in experiment [6] it was 24.9%.
Turning to `CCC(c1ccc(OC)cc1)C1NC(=S)NC1=O` (stereo not given), the growth inhibition in experiment [1] is 4.05%; in experiment [2] it was -30.1%; in experiment [3] it was 3.2%; in experiment [4], 6.45%; in experiment [5] it was 9.55%; in experiment [6] it was 11.6%.
Regarding `COC1(C)COC(C)(OC)CO1` (stereo not given), the growth inhibition in experiment [1] is 34.3%; in experiment [2], 20.9%; in experiment [3], 24.1%; in experiment [4] it was 13.6%; in experiment [5], 12.8%; in experiment [6], 18.6%.
Consider `O=C1O[C@@H]2C3COC(O)[C@](O)(O3)[C@@H]2/C1=C\c1ccc(O)cc1` (stereo not given in full), for which the growth inhibition in experiment [1] was 20.1%; in experiment [2] it was 10.4%; in experiment [3] it was 8.4%; in experiment [4], 5.25%; in experiment [5], 8.45%; in experiment [6], 9.4%.
Regarding `O=c1c2c3c(sc2nc2n1N=CN(c1ccc(F)cc1)C2)CCCC3`, the growth inhibition in experiment [1] is 4.95%; in experiment [2], -1.9%; in experiment [3], 2.4%; in experiment [4], -8.3%; in experiment [5], -1.05%; in experiment [6], -5.9%.
Take `CC1=C(C(=O)Nc2cc(F)c(F)cc2F)C(c2cccc([N+](=O)[O-])c2)C(C(=O)Nc2ccccc2C(F)(F)F)=C(C)N1` (stereo not given): the growth inhibition was 20.4% in experiment [1]; 21.8% in experiment [2]; 8.4% in experiment [3]; 2.15% in experiment [4]; 9.75% in experiment [5]; -2.65% in experiment [6].
With `O=C(O)/C=C\C(=O)Nc1ccccc1Cl`, the growth inhibition in experiment [1] was -12.8%; in experiment [2], -9.95%; in experiment [3] it was 10.9%; in experiment [4], 6.85%; in experiment [5], 13.4%; in experiment [6], -10.8%.
`COc1ccc(NC(=O)CCC2=CC(=O)CC(c3ccccc3)O2)cc1` (stereo not given): the growth inhibition in experiment [1] was 2.9%; in experiment [2] it was 9.65%; in experiment [3] it was 2.35%; in experiment [4], 25.3%; in experiment [5], -8.45%; in experiment [6], -5.05%.
With `S=c1[nH]ncc(SCc2ccccc2)c1SCc1ccccc1`, the growth inhibition in experiment [1] is 2.95%; in experiment [2], 2.85%; in experiment [3], -8.05%; in experiment [4], -15.1%; in experiment [5] it was 7.1%; in experiment [6] it was 7.55%.
Take `CC(=O)n1[nH]c(=O)c2ncccc2c1=O`: the growth inhibition was 2.75% in experiment [1]; 7.6% in experiment [2]; 9.45% in experiment [3]; -6.6% in experiment [4]; -8.45% in experiment [5]; 9% in experiment [6].
For the compound `CCCCCCCCCCCCCCCCCCCCc1ccccc1`, the growth inhibition in experiment [1] is 25.9%; in experiment [2] it was 10.3%; in experiment [3] it was 1.2%; in experiment [4], 12.7%; in experiment [5], -14.2%; in experiment [6], 26.4%.
Consider `N#Cc1cc2c(n(C3OC(CO)C(O)C(O)C3O)c1=S)CCCCCC2` (stereo not given), for which the growth inhibition is 31% in experiment [1]; 19.5% in experiment [2]; 17.8% in experiment [3]; 10.4% in experiment [4]; -3.55% in experiment [5]; 37.1% in experiment [6].
Turning to `CCOC(=O)C(C)(C)c1cn(C)c2ccccc12`, the growth inhibition was -7.05% in experiment [1]; -9.9% in experiment [2]; -2.7% in experiment [3]; -4.8% in experiment [4]; -6.55% in experiment [5]; 7.4% in experiment [6].
As to `CN(CCC#N)c1ccc(/C=C(\C#N)c2ccc(Br)cc2)cc1`, the growth inhibition in experiment [1] is 12.2%; in experiment [2], -23.8%; in experiment [3] it was 13.6%; in experiment [4] it was -12%; in experiment [5], -0.85%; in experiment [6], -18.9%.
As for `CCOC(=O)/C(Cc1cnc2ccccc2n1)=N\O`, the growth inhibition in experiment [1] is -1%; in experiment [2], -4.4%; in experiment [3] it was -8.95%; in experiment [4], -52.5%; in experiment [5], 5.7%; in experiment [6], -24.9%.
For `CSC1C(=O)Nc2ccc([N+](=O)[O-])cc21` (stereo not given), the growth inhibition is -11.6% in experiment [1]; -12.7% in experiment [2]; 0.45% in experiment [3]; -19.3% in experiment [4]; -39.7% in experiment [5]; -0.8% in experiment [6].
For the compound `NNC(=S)N/N=C(\c1nc2ccc(Cl)cc2[nH]c1=O)C(O)c1cccc([N+](=O)[O-])c1` (stereo not given), the growth inhibition in experiment [1] was 48.6%; in experiment [2], 27.6%; in experiment [3], 12%; in experiment [4], -17.1%; in experiment [5] it was 27.4%; in experiment [6] it was -8.4%.
In the case of `O=C(C[n+]1csc2ccccc21)c1ccc(-c2ccccc2)cc1`, the growth inhibition in experiment [1] was 18.1%; in experiment [2], 9.8%; in experiment [3], -11.9%; in experiment [4], -3.05%; in experiment [5], 11.6%; in experiment [6], 4.85%.

Source of the values: PubChem BioAssay (NCI).
